From PubChem BioAssay AID1159580 (chemical genetic matrix, 2015)
“And” between values parts separate entries of the source, which are not always exact repeats. Identical values can stand only once. Out of some 5,500 compounds screened, about 2,000 (36%) were called active. Inconclusive results (about 18%) are left out. Cut-off read from the data, not from the text of the source: active = normalized growth mostly below about 0.91 (no sharp cut-off); inconclusive = no clear call, values can overlap the other calls; inactive = mostly above about 0.92. This is one part of the list.

Test: chemical genetic growth profiling, strain panel (AID 1159580);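 note: tested at 20 µM; growth read once vehicle control cultures reached saturation at 30 °C; 1 = growth at the plate median or of vehicle wells; lower values mean less growth of the strain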
Details: S. cerevisiae deletion strains, growth OD

Measured: normalized growth

C/C=C(/C)C(=O)O[C@@H]1[C@H](OC(C)=O)[C@@]2(CO)C(CC1(C)C)C1=CCC3[C@@]4(C)CC[C@H](O[C@@H]5O[C@H](C(=O)O)[C@@H](O[C@@H]6O[C@H](CO)[C@@H](O)[C@H](O)[C@H]6O)[C@H](O)[C@H]5O[C@@H]5O[C@H](CO)[C@@H](O)[C@H](O)[C@H]5O)[C@](C)(CO)C4CC[C@@]3(C)[C@]1(C)C[C@H]2O (some centres not stated)
inactive: locus YAL021C, strain ccr4, stronger effect = lower value 1.01 | locus YAL026C, strain drs2, stronger effect = lower value 0.983 | locus YAL030W, strain snc1, stronger effect = lower value 0.987 | locus YBL061C, strain skt5, stronger effect = lower value 0.983 | locus YBR009C, strain hhf1, stronger effect = lower value 0.938 | locus YBR021W, strain FUR4, stronger effect = lower value 0.989 | locus YBR023C, strain chs3, stronger effect = lower value 0.992 | locus YBR171W, strain sec66, stronger effect = lower value 0.996 | locus YBR229C, strain ROT2, stronger effect = lower value 1.01 | locus YBR231C, strain swc5, stronger effect = lower value 0.979 | locus YBR279W, strain paf1, stronger effect = lower value 0.989 | locus YCL011C, strain gbp2, stronger effect = lower value 0.986 | locus YCL016C, strain dcc1, stronger effect = lower value 0.994 | locus YCL029C, strain bik1, stronger effect = lower value 1.03 | locus YCL061C, strain MRC1, stronger effect = lower value 0.981 | locus YCL069W, strain vba3, stronger effect = lower value 0.987 | locus YCR088W, strain abp1, stronger effect = lower value 0.989 | locus YDL005C, strain med2, stronger effect = lower value 0.982 | locus YDL035C, strain GPR1, stronger effect = lower value 1.02 | locus YDL040C, strain nat1, stronger effect = lower value 0.973 | locus YDL074C, strain BRE1, stronger effect = lower value 0.999 | locus YDL101C, strain DUN1, stronger effect = lower value 1.02 | locus YDL185W, strain tfp1, stronger effect = lower value 1.02 | locus YDL192W, strain arf1, stronger effect = lower value 1.02 | locus YDR001C, strain nth1, stronger effect = lower value 0.981 | locus YDR069C, strain doa4, stronger effect = lower value 0.982 | locus YDR101C, strain arx1, stronger effect = lower value 1.01 | locus YDR137W, strain rgp1, stronger effect = lower value 0.975 | locus YDR159W, strain sac3, stronger effect = lower value 0.96 | locus YDR162C, strain NBP2, stronger effect = lower value 1.02 | locus YDR195W, strain ref2 0.929 | locus YDR297W, strain sur2, stronger effect = lower value 0.993 | locus YDR318W, strain mcm21, stronger effect = lower value 1.03 | locus YDR334W, strain swr1, stronger effect = lower value 0.985 | locus YDR335W, strain msn5, stronger effect = lower value 0.989 | locus YDR388W, stronger effect = lower value 1.02 | locus YDR392W, strain spt3, stronger effect = lower value 0.874 | locus YDR502C, strain sam2, stronger effect = lower value 1.02 | locus YEL003W, strain gim4, stronger effect = lower value 0.992 | locus YEL037C, strain rad23, stronger effect = lower value 0.991 | locus YEL061C, strain CIN8 (second series), stronger effect = lower value 0.987 | locus YEL061C, strain CIN8, stronger effect = lower value 1.01 | locus YER015W, strain faa2, stronger effect = lower value 0.983 | locus YER016W, strain bim1, stronger effect = lower value 0.991 | locus YER110C, stronger effect = lower value 1.03 | locus YER111C, strain swi4, stronger effect = lower value 0.968 | locus YER155C, strain BEM2 (second series), stronger effect = lower value 0.997 | locus YER155C, strain BEM2, stronger effect = lower value 0.999 | locus YER167W, strain BCK2, stronger effect = lower value 1.01 | locus YFR010W, strain ubp6, stronger effect = lower value 0.991 | locus YGL078C, strain dbp3, stronger effect = lower value 1.02 | locus YGL086W, strain mad1, stronger effect = lower value 1.03 | locus YGL167C, strain pmr1, stronger effect = lower value 0.987 | locus YGL173C, strain kem1, stronger effect = lower value 0.966 | locus YGL227W, strain vid30, stronger effect = lower value 0.982 | locus YGL240W, strain doc1, stronger effect = lower value 0.97 | locus YGL248W, strain PDE1, stronger effect = lower value 1.01 | locus YGL253W, strain hxk2, stronger effect = lower value 0.974 | locus YGR135W, strain pre9, stronger effect = lower value 1.01 | locus YGR252W, strain gcn5, stronger effect = lower value 0.965 | locus YHR013C, strain ard1, stronger effect = lower value 0.965 | locus YHR027C, strain rpn1, stronger effect = lower value 0.992 | locus YHR030C, strain SLT2, stronger effect = lower value 1.01 and 0.987 | locus YHR079C, strain IRE1 (second series), stronger effect = lower value 1.03 | locus YHR079C, strain IRE1, stronger effect = lower value 0.972 | locus YHR094C, strain hxt1, stronger effect = lower value 1.03 | locus YHR129C, strain ARP1, stronger effect = lower value 1.01 | locus YHR142W, strain chs7, stronger effect = lower value 1.01 | locus YHR200W, strain rpn10, stronger effect = lower value 1.01 | locus YIL066C, strain RNR3, stronger effect = lower value 1.01 | locus YIL073C, strain SPO22, stronger effect = lower value 1.15 | locus YIL125W, strain kgd1, stronger effect = lower value 1.02 | locus YIR030C, strain dcg1, stronger effect = lower value 1.03 | locus YJL092W, strain hpr5, stronger effect = lower value 0.989 | locus YJL095W, strain BCK1 (second series), stronger effect = lower value 0.992 | locus YJL095W, strain BCK1, stronger effect = lower value 1.02 and 0.969 | locus YJL115W, strain asf1, stronger effect = lower value 0.989 | locus YJL129C, strain trk1, stronger effect = lower value 0.984 | locus YJL134W, strain LCB3, stronger effect = lower value 1 | locus YJL154C, strain vps35, stronger effect = lower value 0.987 | locus YJL164C, strain tpk1, stronger effect = lower value 1.01 | locus YJL166W, strain qcr8, stronger effect = lower value 1 | locus YJL168C, strain set2, stronger effect = lower value 1.01 | locus YJL187C, strain SWE1 (second series), stronger effect = lower value 1.02 | locus YJL187C, strain SWE1, stronger effect = lower value 0.996 | locus YJR043C, strain POL32, stronger effect = lower value 0.99 | locus YJR066W, strain TOR1, stronger effect = lower value 1.01
